The results in this text go back to PubChem BioAssay AID778 (Sanford-Burnham Center for Chemical Genomics, 2007).

The campaign covered roughly 96,000 compounds. About 20,000 (21%) were called active. A selection follows. Values without a mark were called inactive.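 The calls were made as follows: active = CYP2C19 inhibition above a set limit at 5 µM in the primary screen (cut at about 50% in these data); inactive = the rest.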

Cytochrome P450 2C19 (Homo sapiens), sequence (P33261 whole entry, looked up): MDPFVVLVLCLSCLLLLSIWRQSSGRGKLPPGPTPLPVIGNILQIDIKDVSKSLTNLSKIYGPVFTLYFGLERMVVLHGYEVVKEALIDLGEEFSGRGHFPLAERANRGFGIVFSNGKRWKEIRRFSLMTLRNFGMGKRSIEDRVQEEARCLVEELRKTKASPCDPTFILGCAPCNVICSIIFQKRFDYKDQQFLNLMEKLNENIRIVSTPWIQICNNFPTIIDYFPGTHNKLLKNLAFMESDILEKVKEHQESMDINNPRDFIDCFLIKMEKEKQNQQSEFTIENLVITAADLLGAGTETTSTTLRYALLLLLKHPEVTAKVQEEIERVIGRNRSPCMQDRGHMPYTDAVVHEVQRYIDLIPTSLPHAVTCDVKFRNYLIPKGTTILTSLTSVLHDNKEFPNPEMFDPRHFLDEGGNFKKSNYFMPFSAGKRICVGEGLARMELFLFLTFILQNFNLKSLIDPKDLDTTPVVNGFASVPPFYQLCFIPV

This assay addresses Cytochrome P450 2C19 (Homo sapiens) (UniProt P33261). In words: blockers of cytochrome P450 2C19 activity – biochemical, luminescence, ADME assay, primary screen (AID 778).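 Also: plate controls were negative control wells for no effect and 2.5 mM tranylcypromine positive control for full effect.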 As to conditions: CYP2C19 Supersomes, luciferin-H EGE luminescence, 30 min; at 5 µM; stronger effect = higher value.
By inhibition is commonly meant the change of the read-out against control, counted positive when it falls. As for `CCOc1cc(N2CCOCC2)c(OCC)cc1NC(=O)COc1cccc2cccnc12`, the inhibition was 3.8%. In the case of `Cc1ccc(S(=O)(=O)N2CCN(S(=O)(=O)N3CCOCC3)CC2)cc1` it was 7.3%; in that of `FC(F)(F)c1cnc(Oc2ccccc2-c2nnc(-c3ccc(Cl)cc3)o2)c(Cl)c1`, 66.1% (active); in that of `COc1ccc(NC(=O)c2sccc2SCC#N)cc1`, 24.1%.

For `COc1ncnc2sc3c(c12)CCCC3`, the inhibition is 36.6%.

`CCn1c(SCC(=O)Nc2cc(C)c(Cl)cc2OC)nnc1-c1ccco1`: the inhibition was 70.6% (active). The same measure for `CN(CCCC(=O)Nc1nccs1)S(=O)(=O)c1ccc(Cl)cc1`: 51% (active). The same measure for `CCOc1cccc(C(=O)Nc2nnc(-c3cccs3)s2)c1`: 2.2%; for `Cc1nc(NC(=O)c2cccc(Cl)c2)sc1-c1csc(Nc2cccc(Cl)c2)n1`: -18.9%. In the case of `CCOc1c(OC)cc(C2C(C#N)=C(N)Oc3n[nH]c(-c4ccncc4)c32)cc1OC` (centres undefined) it was -7%.

For `Cc1noc(C)c1S(=O)(=O)Nc1ccc(C(=O)O)cc1`, the inhibition was 2.3%. The same measure for `CCc1c(C)c2c(C)[nH]nc2oc1=O`: 34%; for `Cc1cc(Cl)c(S(=O)(=O)NCc2cccnc2)cc1OCC(N)=O`: -7.3%; for `O=C(c1ccc(=O)[nH]c1)N(Cc1ccco1)C1(C(=O)NC2CCCCC2)CCCCC1`: -4.2%. Consider `Cc1ccc(C)c(N2C(=O)CS/C2=N\NC(=O)c2ccccc2Cl)c1`, for which the inhibition was 63.7% (active). As to `CCOC(=O)c1cc2n(c1C)-c1ccccc1C2=O`, the inhibition is 17.8%. In the case of `O=C(CCc1ccccc1)NCc1cccnc1`, the inhibition is 18.2%.

In the case of `COc1ccc(OC)c(NC(=O)c2cnn(-c3ccccc3Cl)c2NC(=O)c2ccco2)c1`, the inhibition was -0.9%.

With `CCOc1c(N2CCCCC2)c(=O)c1=O`, the inhibition is -3.9%.

For the compound `Cn1c(/C(C#N)=C2/CCCCCN2)nc2ccccc21`, the inhibition is 47.6%.

Regarding `CCCOP(=O)(c1ccc(N(C)C)cc1)C(O)c1cc(OC)c(OC)c(OC)c1` (centres undefined), the inhibition was 16.9%. On to `CCC(=O)N(Cc1cc2cc(OC)ccc2[nH]c1=O)c1ccccc1C`, for which the inhibition was 21.8%. `O=C(CN1CCOCC1)Nc1ccc(NC(=O)CN2CCOCC2)c(Cl)c1`: the inhibition was -2.2%.

As for `O=C(c1cccs1)N1CCN(C(=O)N2CCOCC2)CC1`, the inhibition is 2.3%.

Consider `CCOc1cc2[nH]c(=S)n(CCCN3CCCC3=O)c(=O)c2cc1OCC`, for which the inhibition is 6.7%. In the case of `O=C(NCCN1CCOCC1)[C@H](Cc1ccccc1)N1C(=O)c2ccccc2C1=O` it was -8.6%; in that of `Oc1ccc(CNc2ccccc2O)cc1`, 22%; in that of `CC1=C(C(N)=O)C(c2sccc2C)n2nnnc2N1` (centres undefined), 7.6%. The same measure for `Cc1ccc(-c2cnc(NC(=O)CCC(=O)N(C)Cc3ccccc3)n2C)cc1`: 1%; for `CSc1cccc(NC(=O)C2CCCN2S(=O)(=O)c2ccc3c(c2)CCC(=O)N3)c1` (centres undefined): 56.8% (active); for `Cc1ccc(OCC(=O)Nc2ccc(-c3nc4ncccc4o3)cc2)cc1`: 3.2%. In the case of `O=C(CNC(=O)OCc1ccccc1)Oc1cc2oc(=O)cc(-c3ccccc3)c2cc1Cl` it was 27.8%; in that of `CCOc1ccccc1N(CC(=O)Nc1ccccc1C(=O)OC)S(C)(=O)=O`, 14.5%. As for `Cc1cc(O)cc(O)c1C(=O)Cc1cnn(-c2ccccc2)c1`, the inhibition is 56.7% (active). In the case of `O=C(CCCn1c(SCC(=O)c2ccc(F)cc2)nc2ccccc2c1=O)NCc1ccco1` it was 70% (active); in that of `Cc1ccc(S(=O)(=O)NC(C)C(=O)Nc2ccccc2C(=O)N2CCCC2)cc1` (centres undefined), 21.6%; in that of `CCOC(=O)c1ccccc1NC(=O)CC1Nc2ccccc2NC1=O` (centres undefined), 8.5%. In the case of `CCCn1c(C(Cc2ccccc2)NC(=O)COC)nc2ccccc21` (centres undefined) it was 90.2% (active); in that of `O=C(Nc1ccc2c(c1)OCCO2)C1CCCN(c2ncccn2)C1` (centres undefined), 1.1%; in that of `COc1ccc(C(=O)Nc2ccc3c(c2)OCO3)cc1OC`, 39.8%. In the case of `CN(C(=O)c1ccno1)c1nnc(-c2cccnc2)s1` it was -0.7%; in that of `CCOC(=O)c1cccc(NC(=O)C2CCCN(S(=O)(=O)c3cnc[nH]3)C2)c1` (centres undefined), 58.5% (active); in that of `CC(C)(CNCC(O)c1ccccc1)N1CCOCC1` (centres undefined), -1.1%. Take `Cc1ccc(Cc2cnc(NC(=O)/C(C#N)=C/c3ccc(-c4cccc([N+](=O)[O-])c4)o3)s2)cc1`: the inhibition was -3.9%. In the case of `COc1ccc(NC(=O)c2cccc(NC(=O)c3ccco3)c2)c(OC)c1`, the inhibition is 15.1%. In the case of `CC1=NC2(CCCc3c2no[n+]3[O-])N(O)C1(C)C` (centres undefined) it was -17.9%; in that of `COc1ccc(C)cc1NC(=O)c1[nH]c(C)c(C(C)=O)c1C`, 51.5% (active); in that of `Cc1cc(C)cc(OCC(=O)NNC(=O)c2cc3ccccc3oc2=O)c1`, 5.4%. As to `COc1ccc2oc(=O)c(C(=O)N3CCN(c4ccccc4F)CC3)cc2c1`, the inhibition is 9.7%. The same measure for `Cc1ccc(NC(=O)C2CCCN(S(=O)(=O)c3c(C)noc3C)C2)c(C)c1` (centres undefined): 11.2%; for `O=c1[nH]nc(Cc2ccccn2)c2ccccc12`: -0.8%. On to `CC(c1ccco1)N(C(=O)COc1ccccc1[N+](=O)[O-])c1ccccn1` (centres undefined), for which the inhibition is 40.5%. In the case of `Cc1ccc(S(=O)(=O)N2CC(=O)Nc3ccccc32)cc1C` it was 60.4% (active). The same measure for `COc1ccc(OC)c(NC(=O)Cn2c(=O)oc3ccccc32)c1`: 42.2%; for `CCOc1ccc(OCC)c(NC(=O)C2CCN(S(=O)(=O)c3c(C)noc3C)CC2)c1`: 54.5% (active); for `O=C1N=C2SCCN2/C1=C\c1c(Cl)cccc1Cl`: 11.1%. In the case of `CC(C)(C)C(=O)Nc1ccc(C(=O)N/N=C/c2ccccc2OC(=O)c2ccc(Cl)cc2Cl)cc1`, the inhibition is 42.1%. As to `Cc1ccc(C(CC(=O)O)Nc2nc(N3CCCCC3)nc(N3CCCCC3)n2)cc1` (centres undefined), the inhibition was 11.1%. In the case of `COc1ccc(-n2ncc3c(N4CCCc5ccccc54)ncnc32)cc1` it was 12.3%.
